Bioassay records from PubChem.
The list is not random: actives were taken first. Their share in the collection is about 4.5%.
Rtt109 HAT inh = inhibitors of Candida albicans Rtt109/Vps75 histone acetyltransferase; Q5AAJ8; purified Rtt109/Vps75, ThioGlo CoA-SH fluorescence, 4 h; inhibition, % at 34.9 µM; 0.16% of 330,000 active;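 active = inhibition of at least 50% in every replicate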
GRK2 aptamer HTS = human GRK2 inhibition via aptamer displacement. P25098. bead flow cytometry, FAM-aptamer displacement from GRK2. inhibition of aptamer binding, % at 10 µM. 0.59% of 330,000 active;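 active = inhibition of aptamer binding above 40%, roughly 3 SD of noise, on plates passing a quality check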;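 also: median bead fluorescence of bound FAM aptamer so fluorescent compounds give negative values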
ALR H2O2 inh = inhibitors of human sulfhydryl oxidase ALR; P55789; purified ALR, DTT oxidation, H2O2 HRP-luminol luminescence; inhibition, % (concentration not given with the values); 3.8% of 290,000 active;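 active = mean replicate inhibition above about 79%, with every replicate also reaching it, limit read from the data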
HDAC3 inh = blocks human histone deacetylase 3; AID 2718; recombinant HDAC3, fluorogenic peptide/trypsin coupled, fluorescence; O15379; 0.15% of 320,000 active; inhibition, % at 8.3 µM; in the data active = inhibition above about 26%, passing the limit was not always enough
Target sequence (O15379 whole entry, looked up): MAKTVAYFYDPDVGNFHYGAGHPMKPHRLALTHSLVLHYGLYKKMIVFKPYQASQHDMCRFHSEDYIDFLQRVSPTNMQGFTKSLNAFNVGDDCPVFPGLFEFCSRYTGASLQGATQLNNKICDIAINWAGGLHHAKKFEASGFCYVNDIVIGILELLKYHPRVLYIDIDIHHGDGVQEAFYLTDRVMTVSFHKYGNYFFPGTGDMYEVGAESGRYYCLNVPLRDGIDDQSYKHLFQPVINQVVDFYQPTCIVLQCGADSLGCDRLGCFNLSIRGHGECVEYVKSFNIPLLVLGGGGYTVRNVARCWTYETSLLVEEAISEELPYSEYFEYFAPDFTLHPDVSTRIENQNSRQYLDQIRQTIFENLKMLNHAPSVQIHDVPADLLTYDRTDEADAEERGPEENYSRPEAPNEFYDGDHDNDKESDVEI
Rce1 inhib = blocks yeast Ras-converting enzyme; Q03530; yeast membranes, quenched prenylated peptide cleavage fluorescence; calls only; 0.27% of 290,000 active; AID 2563;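 active = fall in fluorescence gain of 50% or more versus controls, with final raw signal at or below 3038400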;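 also: plate controls were neutral control wells for no effect and wells lacking membranes for full effect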
Efflux pump mplx = inhibitors of Candida antifungal efflux pumps expressed in yeast. S. cerevisiae Candida pump triplex, Nile Red efflux. inhibition, % at 10 µM. 0.44% of 330,000 active. AID 485275;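 active = plate passing quality check with inhibition over a set limit, or well fluorescence over plate mean plus 4 SD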;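 also: Nile Red retained in pooled yeast measured as flow cytometry median fluorescence; 0% = buffer negative control and 100% = Enniatin B positive control; higher means more Nile Red kept so more efflux inhibition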
Active calls of the source: *; i = inactive; ? = inconclusive; . = no result shown; + = active, no number.

SMILES | Rtt109 HAT inh | GRK2 aptamer HTS | ALR H2O2 inh | HDAC3 inh | Rce1 inhib | Efflux pump mplx
CCC(C)c1c(O)nc(SCC(=O)Nc2ccccc2)[nH]c1=O (stereo not drawn) | -1.1 | 2.0 | 99.2* | 0.3 | i | -0.1
CN(C(=O)c1cccc(NC(=O)Cc2ccc(NC(=O)C3CCCN(C(=O)C4CCC4)C3)cc2)c1)C1CCCCC1 (stereo not drawn) | 4.5 | . | . | . | . | .
Cc1cccc(CC(=O)N2CCC(N3CCC(C(=O)N4CCOCC4)CC3)CC2)c1 | 4.0 | 1.0 | -3.2 | -7.7 | i | -0.1
CC(O)C(NS(=O)(=O)c1ccc2ccccc2c1)C(=O)OCC(=O)Nc1ccccc1OC(F)F (stereo not drawn) | -4.0 | . | . | . | . | .
O=C(CSc1n[nH]c(-c2ccccc2Br)n1)NC(=O)NCc1ccco1 | 5.6 | 2.0 | 1.0 | -3.6 | i | -0.1
Cc1cc(-c2n[nH]c(=S)n2/N=C/C(Cl)=C/c2ccccc2)n[nH]1 | -2.4 | 0.0 | 95.6* | 8.2 | i | -0.1
C[n+]1ccc(/C=C/c2c[nH]c3ccc(F)cc23)cc1 | -14.4 | 3.0 | 31.2 | 4.9 | i | 4.2
Oc1[nH]c2ccccc2c1C=Nc1ccc2c(c1)OCCO2 | 20.6 | . | . | . | i | .
O=[N+]([O-])c1ccc(Cl)c(/C=N/n2c(C3CCCCC3)n[nH]c2=S)c1 | -0.4 | 1.0 | 98.6* | 4.7 | i | 0.0
Nn1c(SCC(=O)Nc2ccc(N3CCOCC3)cc2)nnc1-c1ccccc1F | 10.2 | 1.0 | 98.5* | -1.2 | . | -0.2
COc1cc(C)cc(C(=O)C=Cc2ccccc2)c1O | 5.1 | . | . | . | . | .
Clc1ccc(-c2nc3ncccn3c2Nc2ccc3c(c2)OCO3)cc1 | 1.9 | 0.0 | 0.2 | 17.1 | i | -0.1
Cc1cc(C)c(S(=O)(=O)Nc2ccccc2C(=O)N2CCCC2)c(C)c1 | -8.2 | 0.0 | -6.1 | -6.1 | i | 0.0
CC/C(=N\NC(=O)CCC(=O)NCc1ccccc1)c1ccc(O)cc1 | 9.7 | 2.0 | 98.8* | 0.8 | i | 0.0
CN1C(=O)NC(c2ccc(O)cc2)C2=C1CN(c1ccc(O)cc1)C2=O (stereo not drawn) | -1.4 | 0.0 | 98.7* | -0.2 | . | 0.1
Cc1nn(-c2ccccc2)c2c1C(O)CC(C)(C)C2 (stereo not drawn) | -8.1 | 3.0 | 2.7 | 4.4 | i | 0.4
Cc1cc(Cc2ccc(N)c(C)c2)ccc1N | -6.2 | 1.0 | 80.6* | -1.6 | i | 0.0
COc1ccccc1C(=O)NCC(=O)NCc1cc(=O)n(C)c(=O)n1C | -17.0 | 0.0 | -1.0 | 0.2 | i | -0.3
CCC(Oc1ccc(Br)cc1Cl)C(=O)Nc1nnc(C2CC2)s1 (stereo not drawn) | 3.1 | 0.0 | 0.2 | -8.2 | i | -1.6
COC(=O)[C@]1(C)N[C@H](CN(C)S(=O)(=O)c2ccccc2)[C@@H]2C(=O)N(Cc3ccccc3)C(=O)[C@@H]21 | -7.7 | 2.0 | 0.3 | 0.4 | . | -0.3
Cc1ccc(NC(=O)CSc2ncn(-c3ccccc3)n2)cc1C | 1.9 | 4.0 | -3.2 | -2.8 | i | 0.2
O=C(/C=C/c1ccccc1O)c1ccco1 | 1.8 | 1.0 | . | 3.8 | i | -0.2
CN(C)/N=C/c1ccc(OC(=O)c2cccc([N+](=O)[O-])c2)cc1 | -3.4 | 2.0 | 98.2* | 0.0 | i | 0.3
O=C(O)CCc1nc2cc(C(F)(F)F)ccc2n(Cc2ccccc2)c1=O | -4.2 | 2.0 | -2.8 | 2.3 | + | 0.1
Cc1nc(N2CCOCC2)c2c(C)c(C(=O)Nc3ccccc3Cl)sc2n1 | -1.4 | 4.0 | -12.3 | 4.8 | i | 0.1
SMILES | Rtt109 HAT inh | GRK2 aptamer HTS | ALR H2O2 inh | HDAC3 inh | Rce1 inhib | Efflux pump mplx
COc1cccc(/C=N/NC(=O)NC2CCCCC2)c1O | 9.2 | 2.0 | 89.8* | 1.9 | i | -0.1
O=C(CN1C(=O)CSc2ccccc21)NC1CCCC1 | -34.7 | 0.0 | -4.3 | 1.1 | i | -0.1
CC(=O)N1CCN=C1SCc1ccc(F)cc1 | 0.0 | 0.0 | 99.1* | -7.5 | i | 0.1
N#CNc1nc(O)cc(=O)[nH]1 | 2.4 | 0.0 | . | -0.3 | i | -0.4
Cc1ccc(C2=NC3(CCCC3)N=C2SCC(=O)Nc2ccc3c(c2)OCCO3)cc1 | ? | 3.0 | 98.9* | ? | i | -0.3
CCN(CC)c1ccc(C2C3CCCCC3(O)CCN2CC(=O)N2CCCCC2)cc1 (stereo not drawn) | 17.4 | 0.0 | 98.7* | 4.8 | i | 0.1
O=c1[nH]c2ccccc2c(O)c1O | 175.7* | 1.0 | . | 3.2 | i | 0.1
